# This is part of a sample that, as a whole, favours compounds with a hit. Of some 83,000 tested, about 20% had one in any assay.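 Values shown are percent growth following 48 h exposure of cells in 96-well plates to a single concentration of compound; below 10 was considered active.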 A number with no mark means an inactive call. Activity calls are given as the source filed them.
# Legend:
# Experiment in all cases: NCI-60 one-dose screen, 48 h (100 = growth as untreated, 0 = no growth, -100 = all killed)
# Conditions in all cases: 10 µM unless noted
# [1] = test system: NCI-H23 lung
# [2] = test system: NCI-H226 lung
# [3] = test system: NCI-H322M lung
# [4] = test system: HOP-62 NSCLC
# [5] = test system: NCI-H460 lung
# [6] = test system: HOP-92 NSCLC
# [7] = test system: A549/ATCC NSCLC
# [8] = test system: 786-0 renal
# [9] = test system: COLO 205 colon
# [10] = test system: DU-145 prostate
# [11] = test system: K-562 leukemia
# [12] = test system: MALME-3M melanoma
# [13] = test system: MDA-MB-231 breast
# [14] = test system: RXF 393 renal
# [15] = test system: SF-268 CNS
# [16] = test system: SF-295 CNS
# [17] = test system: SF-539 CNS
# [18] = test system: UACC-257 melanoma
# [19] = test system: M14 melanoma
# [20] = test system: NCI-H522 lung
SMILES,growth [1] [%],growth [2] [%],growth [3] [%],growth [4],growth [5],growth [6] [%],growth [7] [%],growth [8] [%],growth [9],growth [10],growth [11],growth [12] [%],growth [13] [%],growth [14] [%],growth [15] [%],growth [16],growth [17],growth [18] [%],growth [19],growth [20] [%]
CCCCN1CCCC[C@@H]1C(=O)N[C@H](C(=O)N(C)[C@H](C[C@@H](OC(C)=O)c1nc(C(=O)NC2CCC(C(=O)OC)CC2)cs1)C(C)C)C(C)C (stereo partly drawn),48.4,71.8,40.5,23%,9.59% (active),37,24.2,36.7,7.59% (active),9.02% (active),9.52% (active),43.8,45.7,18.3,48.8,18.6%,-5.06% (active),59.4,-2.18% (active),–
O=C(CCCC1CCCCC1)OCC(Cl)(Cl)Cl,94.3,99,104,98.7%,101%,77.5,107,102,101%,105%,99.8%,102,116,114,97.1,102%,104%,109,105%,–
O=C1CCC2(O)[C@@H]3Cc4ccc(O)c5c4[C@]2(CCN3Cc2ccoc2)C1O5 (stereo partly drawn),96.7,89.4,110,106%,103%,100,102,103,105%,106%,93.9%,96.7,106,116,108,–,97.8%,103,100%,–
Fc1ccc2c(c1)c(-c1nc(-c3c[nH]c4ncccc34)cs1)cn2CCN1CCOCC1,60,49.2,77.2,39.3%,–,18.8,52.1,71.6,38.4%,77%,18.6%,74.2,42.6,61.6,56.6,62%,55.1%,97.2,41.6%,44.5
CCOP1(=O)CC(C)=C(Cl)C(P(=O)(OCC)OCC)C1 (stereo not drawn),91.5,103,124,93.9%,112%,89.1,90.4,115,94.1%,109%,110%,118,87.6,74.5,107,103%,113%,76.9,74.3%,–
CN(C)C(=O)Oc1ccccc1,104,105,109,96.3%,97.5%,101,103,107,112%,108%,111%,109,115,122,–,103%,93.7%,98.9,103%,–
COC(=O)[C@@]1(C)CC[C@]2(C)CC[C@]3(C)C4=CC(=O)c5c(cc(O)c(O)c5C)[C@]4(C)CC[C@@]3(C)[C@@H]2C1,46.9,51.1,70.6,71.7%,31.8%,49.2,38.6,78.6,71.5%,67.1%,49%,106,61.4,85,61.7,49.8%,78%,41.9,66.4%,–
COC(=O)C12CC(NC(=O)c3csc([C@@H](C[C@H](C(C)C)N(C)C(=O)[C@@H](NC(=O)[C@H]4CCCCN4C)C(C)C)OC(C)=O)n3)(C1)C2,23.9,10.6,41.9,6.07% (active),5.4% (active),52.8,16.6,18.2,-60.1% (active),16.6%,12%,54.4,11.9,–,22.9,-11.2% (active),-29.9% (active),–,2.68% (active),–
